The values that follow come from PubChem BioAssay (EPA / NIEHS).

Test [1] can be described thus: ATG_NFI_CIS: Attagene CIS-FACTORIAL HepG2 Assay for human Nuclear Factor I (NFI) (AID 2282989). The note with it: HepG2 cis-regulatory reporter, NFI response element transcription; actives raise or lower the signal. In outline:
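Reporter transcripts were measured by RT-PCR with fluorescent primer extension and capillary electrophoresis 24 h post-treatment. HepG2 cells carried transiently transfected cis-regulated reporter constructs reporting endogenous factor activity; gain or loss fitted against DMSO baseline.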

Test [2] has as its target Myc proto-oncogene protein (Homo sapiens) (UniProt P01106). Put plainly: ATG_Myc_CIS: Attagene CIS-FACTORIAL HepG2 Assay for human Myelocytomatosis (Myc) Proto-Oncogene Transcription Factor (AID 2282990). As to conditions: HepG2, Attagene cis-reporter transcription factor activity; actives raise or lower the signal. In outline: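 HepG2 cells transiently transfected with multiple cis-promoter-driven reporter transcription units, so endogenous TF activity is read. After 24 h compound exposure, reporter mRNA was quantified by RT-PCR, 6-FAM labelling, HpaI digestion and capillary electrophoresis; bidirectional fit versus DMSO.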

The nature of test [3]: ATG_NF_kB_CIS: Attagene CIS-FACTORIAL HepG2 Assay for human Nuclear Factor Kappa B (NF-kB) (AID 2282991). As to conditions: HepG2 Attagene cis-factorial NF-kB reporter mRNA; actives raise or lower the signal. The method in brief:
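Read-out: reporter transcript levels quantified by RT-PCR plus capillary electrophoresis of 6-FAM-labelled, HpaI-cut fragments. Transfected HepG2 cells, 24 h compound exposure, endogenous NF-kB-driven cis element; gain or loss scored versus DMSO.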

The nature of test [4]: ATG_NRF2_ARE_CIS: Attagene CIS-FACTORIAL HepG2 Assay for human Nuclear Factor Erythroid 2 Related Factor 2 (NFR2) response to Antioxidant Response Elements (ARE) (AID 2282992). As to conditions: HepG2 Attagene ARE/NRF2 reporter, transcription factor activity; actives raise or lower the signal. The method in brief: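 Endogenous transcription factor activity read out as reporter transcript levels (RT-PCR plus capillary electrophoresis, fluorescence) in transiently transfected HepG2 cells. Measured at 24 h after dosing; gain or loss of signal fitted versus DMSO.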

Test [5] can be described thus: ATG_Oct_MLP_CIS: Attagene CIS-FACTORIAL HepG2 Assay for human Octamer-Binding Transcription Factor (Oct) (AID 2282993). As to conditions: HepG2 Attagene cis-factorial Oct reporter, mRNA; actives raise or lower the signal. In outline:
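Readout is reporter transcript level from RT-PCR with fluorescent primer extension and capillary electrophoresis, fitted in both directions against DMSO. Transfected HepG2 reporter units report endogenous factor activity after 24 h dosing.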

Test [6] has as its target Cellular tumor antigen p53 (Homo sapiens) (UniProt P04637). Kind of test: ATG_p53_CIS: Attagene CIS-FACTORIAL HepG2 Assay for human p53 Transcription Factor (AID 2282994). The note with it: HepG2 p53 cis-element reporter, Attagene mRNA; actives raise or lower the signal. The method in brief:
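Endogenous p53 activity read in transiently transfected HepG2 from a cis-element-driven reporter transcript after 24 h exposure. RNA reverse-transcribed, PCR-amplified, fluorescently labelled and sized by capillary electrophoresis; gain or loss fitted against DMSO baseline.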

The nature of test [7]: BSK_3C_TissueFactor: BioMAP Diversity Plus: 3C Assay for Tissue Factor Biomarker Activity (AID 2282997). The note with it: BioMAP 3C HUVEC, tissue factor biomarker readout; actives raise or lower the signal. The method in brief: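 After a 24 h chemical exposure of primary human umbilical vein endothelial cells, Tissue Factor levels were quantified by ELISA.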
Test [8] is described as follows: BSK_3C_uPAR: BioMAP Diversity Plus: 3C Assay for Urokinase-type plasminogen activator receptor (uPAR) Biomarker Activity (AID 2282998). The note with it: BioMAP 3C HUVEC, uPAR biomarker ELISA; actives raise or lower the signal. In outline:
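Cell-surface uPAR on HUVEC (3C system) read by ELISA at 24 h post-treatment, with DMSO as baseline and fitting in both directions. Parallel cultures stained with SRB to flag overt cytotoxicity.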
Background: In an ELISA, binding on a coated surface is turned into a signal by an enzyme label.

A short description of test [9]: BSK_3C_VCAM1: BioMAP Diversity Plus: 3C Assay for Vascular cell adhesion molecule 1 (VCAM1) Biomarker Activity (AID 2282999). As to conditions: BioMAP 3C HUVEC, VCAM1 ELISA, cytokine-stimulated; actives raise or lower the signal. In outline:
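Vascular primary endothelium (human umbilical vein) was exposed to chemicals and assayed 24 h later. VCAM-1 levels came from ELISA, with DMSO serving as baseline for bidirectional fitting.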

Test [10] in a line: BSK_4H_Eotaxin3: BioMAP Diversity Plus: 4H Assay for Eotaxin 3 Biomarker Activity (AID 2283000).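 As to outcome: CCL26 protein level quantified by ELISA in parallel with SRB cytotoxicity check.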 As to conditions: primary human endothelial cells (HUVEC); actives raise or lower the signal. In outline: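 Chemicals were added to human umbilical vein endothelium cultures, and Eotaxin-3 was quantified by ELISA at 24 h. Values were derived by bidirectional fitting with DMSO serving as negative control and activity baseline.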

The target of test [11] is human Peroxisome Proliferator-activated Receptor alpha (PPARa), PPARA (gene 5465) (UniProt Q07869). Put plainly: ATG_PPARa_TRANS: Attagene TRANS-FACTORIAL HepG2 Assay for human Peroxisome Proliferator-activated Receptor alpha (PPARa) (AID 2283001; active = hit-call score of the fitted dose curve at least 0.9, where 1 is the maximum). In outline:
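Cells (HepG2) are transfected with multiple reporter transcription units, exposed to chemical for 24 h, then total RNA is reverse-transcribed and amplified. Labelled products are quantified by capillary electrophoresis; induction is referenced to DMSO.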

Read-out in test [12]: Intercellular Adhesion Molecule 1 (ICAM1), ICAM1 (gene 3383)
Put plainly: BSK_3C_ICAM1: BioMAP Diversity Plus: 3C Assay for Intercellular Adhesion Molecule 1 (ICAM1) Biomarker Activity (AID 2283003). The note with it: primary human endothelial cells (HUVEC); actives raise or lower the signal. In outline:
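Chemicals are dosed onto primary human umbilical vein endothelium (3C system). After 24 h, ICAM-1 is measured by ELISA, and responses are fitted bidirectionally relative to DMSO.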

A short description of test [13]: BSK_3C_Proliferation: Cell Proliferation Assessment in the BioMAP Diversity Plus: 3C Assay (AID 2283006).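 As to AC50: potency may reflect either rise or fall in cell number versus DMSO.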 As to conditions: primary human endothelial cells (HUVEC). In outline:
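Cells (human umbilical vein endothelial, sub-confluent) receive test chemical; after 48 h they are fixed in 10% trichloroacetic acid, stained with 0.1% SRB and read at 560 nm. Activity is referenced to DMSO, fitting increases and decreases.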

The target of test [14] is Peroxisome proliferator-activated receptor gamma (Homo sapiens) (UniProt P37231). Kind of test: ATG_PPARg_TRANS: Attagene TRANS-FACTORIAL HepG2 Assay for human Peroxisome Proliferator-activated Receptor-gamma (PPARg) (AID 2283007; active = hit-call score of the fitted dose curve at least 0.9, where 1 is the maximum). In outline: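 Read-out: reporter mRNA induction, detected by fluorescence after RT-PCR and capillary electrophoresis. Transiently transfected human HepG2 liver cells carrying a chimeric NR-Gal4 construct were dosed for 24 h; activity was fitted upward relative to DMSO.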

Test [15] concerns the target human Retinoic Acid Receptor beta (RARb), RARB (gene 5915) (UniProt P10826). Put plainly: ATG_RARb_TRANS: Attagene TRANS-FACTORIAL HepG2 Assay for human Retinoic Acid Receptor beta (AID 2283004; active = hit-call score of the fitted dose curve at least 0.9, where 1 is the maximum). The method in brief:
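Transient transfection of HepG2 with multiple reporter units → chemical dosing, 24 h → total RNA isolation → RT with oligo(dT) → reporter-specific PCR, 6-FAM primer extension, HpaI digest → capillary electrophoresis. Positive direction vs DMSO control.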

The target of test [16] is human RAR-related Orphan Receptor beta (RORb), RORB (gene 6096) (UniProt Q92753). Put plainly: ATG_RORb_TRANS: Attagene TRANS-FACTORIAL HepG2 Assay for human RAR-related Orphan Receptor beta (RORb) (AID 2283010; active = hit-call score of the fitted dose curve at least 0.9, where 1 is the maximum). The method in brief: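 Transfect HepG2 with multiple GAL4-UAS reporter transcription units; dose chemicals for 24 h; isolate RNA, reverse-transcribe and PCR-amplify reporter sequences; label, digest and resolve fragments by capillary electrophoresis; fit increases relative to DMSO.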

Test [17] addresses Nuclear receptor subfamily 1 group I member 2 (Homo sapiens) (UniProt O75469). Kind of test: ATG_PXR_TRANS: Attagene TRANS-FACTORIAL HepG2 Assay for human Pregnane X Receptor (PXR) (AID 2283008; active = hit-call score of the fitted dose curve at least 0.9, where 1 is the maximum). The method in brief: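 Transactivation by exogenous PXR–GAL4 fusion measured as reporter transcript induction after 24 h compound treatment of transfected human HepG2 cells. Read-out via RT-PCR and capillary electrophoresis of labelled fragments, fitted upward relative to DMSO.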

The target in test [18] is Retinoic acid receptor alpha (Homo sapiens) (UniProt P10276). Put plainly: ATG_RARa_TRANS: Attagene TRANS-FACTORIAL HepG2 Assay for human Retinoic Acid Receptor alpha (RARa) (AID 2283005; active = hit-call score of the fitted dose curve at least 0.9, where 1 is the maximum). In outline:
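HepG2 cells transiently transfected with multiple reporter units expressing chimeric RARα-GAL4 fusion, with GAL4-UAS-driven reporters. After 24 h compound exposure, reporter mRNA induction quantified by RT-PCR and capillary electrophoresis with fluorescent labeling; gain-of-signal fitted relative to DMSO control.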

For test [19], the target named is human Peroxisome Proliferator-activated Receptor delta (PPARd), PPARD (gene 5467) (UniProt Q03181). Put plainly: ATG_PPARd_TRANS: Attagene TRANS-FACTORIAL HepG2 Assay for human Peroxisome Proliferator-activated Receptor delta (PPARd) (AID 2283002; active = hit-call score of the fitted dose curve at least 0.9, where 1 is the maximum). The method in brief:
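HepG2 cells transiently transfected with multiplexed GAL4-UAS reporter units and exogenous chimeric NR-Gal4 proteins; 24 h compound exposure. Reporter mRNA measured by RT-PCR, 6-FAM labelling, HpaI digestion and capillary electrophoresis; gain of signal versus DMSO.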

Results filed as inconclusive are left out. Activity calls are given as the source filed them. The calls were made as follows, unless noted: active = hit-call score of the fitted dose curve at least 0.9, where 1 is the maximum; inactive = score below 0.9.

Chain of human Retinoic Acid Receptor beta (RARb), RARB (gene 5915) (P10826 whole entry, looked up): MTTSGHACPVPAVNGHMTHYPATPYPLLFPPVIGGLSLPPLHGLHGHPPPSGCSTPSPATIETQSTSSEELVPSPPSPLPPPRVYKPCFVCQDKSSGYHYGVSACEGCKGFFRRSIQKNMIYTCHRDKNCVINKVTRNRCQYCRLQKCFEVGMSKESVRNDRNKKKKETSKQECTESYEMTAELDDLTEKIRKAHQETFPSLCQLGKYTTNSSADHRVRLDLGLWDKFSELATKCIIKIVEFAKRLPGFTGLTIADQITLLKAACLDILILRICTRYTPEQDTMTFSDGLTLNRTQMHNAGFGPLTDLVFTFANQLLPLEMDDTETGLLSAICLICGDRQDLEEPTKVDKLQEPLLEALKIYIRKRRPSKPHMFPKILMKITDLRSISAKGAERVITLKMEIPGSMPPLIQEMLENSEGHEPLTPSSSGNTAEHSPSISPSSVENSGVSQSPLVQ
Chain of human Peroxisome Proliferator-activated Receptor alpha (PPARa), PPARA (gene 5465) (Q07869 whole entry, looked up): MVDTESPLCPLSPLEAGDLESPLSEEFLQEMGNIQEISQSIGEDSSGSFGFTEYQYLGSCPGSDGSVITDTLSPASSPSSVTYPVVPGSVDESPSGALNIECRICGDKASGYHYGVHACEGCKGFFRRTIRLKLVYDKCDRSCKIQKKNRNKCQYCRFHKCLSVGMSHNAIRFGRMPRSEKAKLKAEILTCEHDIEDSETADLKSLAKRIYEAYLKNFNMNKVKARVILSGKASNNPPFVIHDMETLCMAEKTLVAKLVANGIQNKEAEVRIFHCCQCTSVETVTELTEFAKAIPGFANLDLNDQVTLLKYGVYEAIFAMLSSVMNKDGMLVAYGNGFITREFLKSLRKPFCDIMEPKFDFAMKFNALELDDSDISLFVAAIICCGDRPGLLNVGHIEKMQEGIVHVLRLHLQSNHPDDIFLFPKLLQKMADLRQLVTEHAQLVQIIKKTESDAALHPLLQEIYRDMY
Chain of Myc proto-oncogene protein (Homo sapiens) (P01106 whole entry, looked up): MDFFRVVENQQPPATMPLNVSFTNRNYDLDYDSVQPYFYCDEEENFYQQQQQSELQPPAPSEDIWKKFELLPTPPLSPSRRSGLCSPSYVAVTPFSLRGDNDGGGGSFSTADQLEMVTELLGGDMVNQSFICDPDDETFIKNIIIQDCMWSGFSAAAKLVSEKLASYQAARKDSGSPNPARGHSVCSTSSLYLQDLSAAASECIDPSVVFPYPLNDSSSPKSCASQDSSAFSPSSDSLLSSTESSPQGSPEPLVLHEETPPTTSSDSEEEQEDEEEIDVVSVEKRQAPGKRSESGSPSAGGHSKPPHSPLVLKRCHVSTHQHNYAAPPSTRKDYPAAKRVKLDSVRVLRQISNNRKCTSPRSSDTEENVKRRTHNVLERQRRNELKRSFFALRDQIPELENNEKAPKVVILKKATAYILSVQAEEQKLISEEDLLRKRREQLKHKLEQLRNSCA
Chain of human RAR-related Orphan Receptor beta (RORb), RORB (gene 6096) (Q92753 whole entry, looked up, the tested form may be a part): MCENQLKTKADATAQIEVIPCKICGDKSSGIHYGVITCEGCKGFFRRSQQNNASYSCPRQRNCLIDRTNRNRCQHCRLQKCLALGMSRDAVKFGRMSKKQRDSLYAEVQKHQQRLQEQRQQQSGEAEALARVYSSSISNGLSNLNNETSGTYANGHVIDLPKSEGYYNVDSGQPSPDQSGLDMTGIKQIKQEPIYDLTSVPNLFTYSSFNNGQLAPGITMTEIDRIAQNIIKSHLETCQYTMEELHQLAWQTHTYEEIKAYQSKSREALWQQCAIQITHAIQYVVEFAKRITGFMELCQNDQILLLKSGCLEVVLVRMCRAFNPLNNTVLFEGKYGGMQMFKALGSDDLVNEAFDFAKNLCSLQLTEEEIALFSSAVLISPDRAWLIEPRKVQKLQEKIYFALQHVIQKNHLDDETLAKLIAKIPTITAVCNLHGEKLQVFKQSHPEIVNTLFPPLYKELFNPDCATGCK
Chain of Nuclear receptor subfamily 1 group I member 2 (Homo sapiens) (O75469 whole entry, looked up, the tested form may be a part): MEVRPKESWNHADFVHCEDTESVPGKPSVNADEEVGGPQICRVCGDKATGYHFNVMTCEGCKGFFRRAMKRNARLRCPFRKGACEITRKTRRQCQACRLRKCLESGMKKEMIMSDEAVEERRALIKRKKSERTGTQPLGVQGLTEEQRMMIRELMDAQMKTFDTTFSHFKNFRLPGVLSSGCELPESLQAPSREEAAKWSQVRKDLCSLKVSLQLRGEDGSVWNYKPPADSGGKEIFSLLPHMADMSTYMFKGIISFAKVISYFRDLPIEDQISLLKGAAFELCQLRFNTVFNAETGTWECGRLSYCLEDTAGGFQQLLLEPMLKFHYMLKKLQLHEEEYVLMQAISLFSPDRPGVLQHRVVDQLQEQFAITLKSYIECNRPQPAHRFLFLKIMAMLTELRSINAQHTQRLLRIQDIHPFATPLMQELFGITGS
Chain of Peroxisome proliferator-activated receptor gamma (Homo sapiens) (P37231 whole entry, looked up, the tested form may be a part): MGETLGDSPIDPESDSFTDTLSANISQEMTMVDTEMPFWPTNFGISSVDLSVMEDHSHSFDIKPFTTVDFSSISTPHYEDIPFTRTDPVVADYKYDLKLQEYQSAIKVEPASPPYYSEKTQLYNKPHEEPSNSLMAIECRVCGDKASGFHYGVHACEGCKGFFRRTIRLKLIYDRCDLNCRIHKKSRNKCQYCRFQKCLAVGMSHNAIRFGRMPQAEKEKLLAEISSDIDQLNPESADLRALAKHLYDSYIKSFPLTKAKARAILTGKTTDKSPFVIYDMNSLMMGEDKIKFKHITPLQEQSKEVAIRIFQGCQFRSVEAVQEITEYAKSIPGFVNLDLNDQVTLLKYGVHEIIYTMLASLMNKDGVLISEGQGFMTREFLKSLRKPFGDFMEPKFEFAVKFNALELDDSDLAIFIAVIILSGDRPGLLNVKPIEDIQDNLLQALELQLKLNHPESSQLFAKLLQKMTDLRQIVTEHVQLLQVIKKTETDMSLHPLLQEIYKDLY
Chain of Cellular tumor antigen p53 (Homo sapiens) (P04637 whole entry, looked up): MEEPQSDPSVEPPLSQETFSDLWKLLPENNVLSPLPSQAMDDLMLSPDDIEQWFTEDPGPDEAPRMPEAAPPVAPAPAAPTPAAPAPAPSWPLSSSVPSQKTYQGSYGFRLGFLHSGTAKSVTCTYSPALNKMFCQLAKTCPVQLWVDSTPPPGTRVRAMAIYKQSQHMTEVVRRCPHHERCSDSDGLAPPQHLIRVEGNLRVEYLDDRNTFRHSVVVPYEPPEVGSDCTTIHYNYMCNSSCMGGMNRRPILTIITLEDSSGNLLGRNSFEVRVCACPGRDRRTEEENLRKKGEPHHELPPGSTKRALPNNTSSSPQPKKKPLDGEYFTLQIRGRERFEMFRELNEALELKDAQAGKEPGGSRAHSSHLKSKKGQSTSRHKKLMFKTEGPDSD
Chain of human Peroxisome Proliferator-activated Receptor delta (PPARd), PPARD (gene 5467) (Q03181 whole entry, looked up, the tested form may be a part): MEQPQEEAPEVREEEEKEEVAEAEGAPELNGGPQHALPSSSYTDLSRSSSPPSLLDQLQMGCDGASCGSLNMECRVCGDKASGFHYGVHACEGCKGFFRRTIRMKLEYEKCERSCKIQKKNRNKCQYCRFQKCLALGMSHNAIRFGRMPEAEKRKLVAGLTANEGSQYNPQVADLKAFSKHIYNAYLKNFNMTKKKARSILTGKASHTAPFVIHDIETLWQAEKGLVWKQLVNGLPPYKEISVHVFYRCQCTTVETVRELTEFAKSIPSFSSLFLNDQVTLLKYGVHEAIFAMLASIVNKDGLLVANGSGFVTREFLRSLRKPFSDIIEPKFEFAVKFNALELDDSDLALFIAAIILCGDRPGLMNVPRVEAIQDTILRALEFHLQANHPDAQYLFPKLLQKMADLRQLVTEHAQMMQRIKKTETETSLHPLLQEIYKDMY
Chain of Retinoic acid receptor alpha (Homo sapiens) (P10276 whole entry, looked up, the tested form may be a part): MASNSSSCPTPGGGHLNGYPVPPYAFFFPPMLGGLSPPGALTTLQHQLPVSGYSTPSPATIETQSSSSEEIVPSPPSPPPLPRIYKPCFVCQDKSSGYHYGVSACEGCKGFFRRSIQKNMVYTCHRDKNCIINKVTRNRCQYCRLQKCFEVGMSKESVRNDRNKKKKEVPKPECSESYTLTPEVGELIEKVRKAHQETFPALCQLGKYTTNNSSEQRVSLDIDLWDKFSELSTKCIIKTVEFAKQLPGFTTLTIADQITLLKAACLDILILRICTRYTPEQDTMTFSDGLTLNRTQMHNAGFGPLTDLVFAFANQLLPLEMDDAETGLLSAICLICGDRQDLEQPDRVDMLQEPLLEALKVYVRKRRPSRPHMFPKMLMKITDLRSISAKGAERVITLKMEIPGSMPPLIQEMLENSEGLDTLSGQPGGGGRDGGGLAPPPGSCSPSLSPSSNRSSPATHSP

With `CCCCCCCCCCCCCCCCCC(=O)O`, the result in test [1], in test [2], in test [3], in [4], in test [5] and in test [6] was inactive. Moreover, the outcome in test [7], in test [8], in [9], in [10], in [11] and in test [12] was inactive. In addition, the result in test [14] was inactive. In addition, the AC50 (as a rule, the midpoint of the concentration-response curve, whichever way the signal moves) in [13] was 3.97 µM (active).

Regarding `COCCOCCOC`, the result in test [1], in [2], in test [3], in test [4], in [5] and in test [6] was inactive. For the same compound, the outcome in test [7], in [8], in test [9], in test [10], in test [12] and in test [15] was inactive. Further, the result in test [13] and in test [16] was inactive.

With `C[C@]12C=CC(=O)C=C1CC[C@@H]1[C@@H]2C(=O)C[C@@]2(C)[C@H]1CC[C@]2(O)C(=O)CO`, the call in test [1], in [2], in [3], in [4], in [5] and in test [6] was inactive. Besides, the outcome in test [7], in test [8], in test [9], in [10], in test [11] and in test [12] was inactive. The result in [13], in test [14] and in [17] was inactive.

In the case of `Cc1nc(-c2ccc3c(c2)CCN(CCC2CCC(NC(=O)/C=C/c4ccc(F)cc4)CC2)CC3)no1` (configuration not stated), the compound was called inactive in test [1], in test [2], in [3], in test [4], in test [5] and in test [6]. The result in test [8], in test [11], in test [12] and in test [14] was inactive. The values for the AC50 in test [9], in test [10] and in test [13] were 12.8 µM (active), 12.9 µM (active) and 4.71 µM (active), respectively.

As for `COC(=O)c1ccc(O)cc1`, the outcome in [1], in test [2], in [3], in [4], in [5] and in test [6] was inactive. Further, the outcome in test [8], in test [9], in test [10], in test [11], in test [12] and in test [13] was inactive. Also, in [17], the compound was called inactive.

On to `Oc1ccc2ccccc2c1N=Nc1ccccc1`, for which the result in [1], in test [2], in test [3], in [5], in [6] and in test [8] was inactive. The result in [9], in test [11], in test [12], in [15], in [18] and in test [13] was inactive. In addition, the outcome in test [17] and in test [16] was inactive. The AC50 in [4] was 1.42 µM (active); in [7], 6 µM (active); in [10] it was 1.7 µM (active); in test [14] it was 3.87 µM (active).

Consider `COc1ccc(C)cc1N`, for which the call in test [1], in [2], in test [3], in test [4], in test [5] and in test [6] was inactive. For the same compound, the result in test [8], in test [9], in [10], in [11], in test [19] and in test [12] was inactive. Besides, the compound was classed as inactive in test [15], in [13] and in [14].

On to `COc1ccc2c(c1)c(CC(=O)O)c(C)n2C(=O)c1ccc(Cl)cc1`, for which the compound was called inactive in test [1], in test [2], in test [4], in [5], in [6] and in [7]. Besides, the outcome in test [8], in [9], in test [10], in test [11], in [19] and in [12] was inactive. Moreover, the result in [13], in test [17] and in [16] was inactive.
